In all, about 53,000 sequences went through this assay and about 3,700 (7%) were called active. This excerpt belongs to a sample that is enriched for actives. A number with no mark means an inactive call.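 The calls were made as follows: active = gene knockdowns whose robust z-score for IL-1 alpha signal is at least 2 or at most -2, so actives lie on both sides; inactive = the rest.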

A short description of the assay: Components of the Cytosolic LPS Sensing Pathway: Gene Identification via Genome-wide siRNA Screen. The following applies: RAW264.7 macrophages, IL-1a HTRF, actives lie on both sides, screened at 100 nM (by protocol), cells primed 5 h with Pam3CSK4 first. The text has this: Non-canonical inflammasome activation by cytosolic LPS is a critical component of the host response to Gram-negative bacterial infection, however we lack a comprehensive understanding of the cellular processes that control this pathway. Here we describe a genome-wide siRNA screen to identify genes regulating the mouse macrophage IL-1 alpha response to cytosolic LPS.
RAW264.7 cells were maintained in complete DMEM media, comprising DMEM with 4.5 g/L glucose, 10% FBS (Gemini Bio-Products, West Sacramento, CA), 2 mM Glutamine (Lonza) and 20 mM HEPES (Lonza), hereafter complete DMEM.
The RNAi screen was conducted in 384-well format using the Ambion Silencer Mouse Genome siRNA Library (#4391425), which consists of three unique, nonoverlapping, nonpooled siRNAs for each of 17,000 gene targets. siRNA reagents ([…]) were stamped into 384-well white flat-bottom microplates (Corning, 3570) using a Velocity11 VPrep liquid handling system (Agilent) integrated into a BioCel robotic platform (Agilent) in columns 1-22, leaving columns 23-24 empty for negative (Ambion, Negative control #1) and positive (mouse Casp4) controls, respectively. The median value of each plate's negative control column was used to normalize sample wells, and the positive control was used to assess transfection efficiency and assay performance.
Lipofectamine RNAiMAX Transfection Reagent ([…]; Invitrogen) was added in […] serum-free, antibiotic-free media to plate wells using a Thermo Scientific Matrix WellMate and Microplate Stacker. Plates were incubated for 45 min at room temperature to allow for the sufficient formation of siRNA-lipid complexes. Cells were seeded at a density of 1x10^4 cells per well in 20 microL media containing 20% (vol/vol) FBS without antibiotics. The final concentration of siRNA in each well was 100 nM. Cells were cultured for 48h at 37 degrees C in 5% CO2 before addition of […] of TLR ligand Pam3CSK4 for 5 hours. The medium was then removed, replaced with […] growth media and cell were transfected with […] of LipidA and TransIT-TKO (Mirus) for 24 hour. At the end of the LipidA treatment, […] of supernatant was transferred to a 384 Greiner Bio-one non-binding low volume plate and […] of IL-1a HTRF reagent (Cisbio, 62MIL1APEH) was added and incubated at room temperature overnight. The plates were read on an EnVision plate reader (PerkinElmer). Cell viability was measured by adding 20ul Cell Titer Glo to the original plate and running a luminescence read on the EnVision. The quantified IL-1a signal for each siRNA gene-targeted well was divided by the median of the negative control wells and multiplied by 100 to achieve a negative control normalized value for each well/siRNA. This normalized value was then used to generate a robust z-score by first taking the log of each value and then by subtracting the median and dividing by the […].
On the technique in general: In TR-FRET formats the signal depends on donor and acceptor labels being close together.
On to “GGAGGAACAUAUCAAGGAATT against Tmem143”, for which the z-score was 2.27 (active).

Regarding “GGUUAAAAACAACUGAAAGTT against 9630028B13Rik”, the z-score is -1.04.

In the case of GGAAUUUUACCUUUUGGAUTT against Tm9sf3, the z-score was 0.408.

As for GAGUGUGCAUUUUGUUAGUTT against Olfr136, the z-score is 0.763.

In the case of GCUUAAGGGAUAACAUAUUTT against Svs2, the z-score was -0.756.

Take GGAUCACCCAUACAGGAACTT against Pla2g2f: the z-score was -2.1 (active).

As for GGCAGCUAAACUGUGUUAUTT against Tex11, the z-score was -1.36.

With GCUGAAGACACUCUGUGAATT against Ehbp1l1, the z-score was -1.7.

On to CCUUGCAUUACUUCUAAAUTT against Aff2, for which the z-score was 0.29.

Turning to GGUUUUUGAUGAUUGCUUUTT against Slc49a4, the z-score is 0.221.

Consider GGAGAAGUAAAACUCGAAGTT against Rwdd2a, for which the z-score was 0.276.

Regarding GCUUUGACUGGAAUGACGGTT against Pex7, the z-score was -2.2 (active).

With GGACCUUUCUCAACUACUATT against Edem2, the z-score was -0.706.

For the sequence GGUUUUAGGAUCCUAGAAGTT against Ap1s1, the z-score is 0.957.

Turning to CCUUGUUCAAAAAGAUGGCTT against Serpina1f, the z-score is -2.08 (active).

As for CCGAGCAAAAUCUCAAAUUTT against Mdh1, the z-score was 1.89.

On to GGAAGCACUUCUGCUUUCUTT against Azin2, for which the z-score was -0.0234.

Turning to GGUUGAGUUGGAUGACCUUTT against Lsm10, the z-score was -1.91.

Take GGCACAUAGCCAUACCAGATT against Fbxw17: the z-score was 0.0511.

Turning to GGCUUACAGUUCCAUAUGGTT against Olfr401, the z-score is -1.11.

On to CCUCCAAGACUUAAAAGUATT against Csde1, for which the z-score was 0.776.

Turning to GGCAAUAUGUCGUAUGUAATT against Sfmbt2, the z-score was -2.13 (active).

CCUGAUUCCAAAUGUGUUUTT against Sgcb: the z-score is 0.158.

For GGAGUUUGAACAAGAAAUATT against Prss12, the z-score was 1.11.

In the case of CGCAGAACGUGAACACCAATT against Smad3, the z-score is -2.47 (active).

As for GCUUCAUAUAGACAAAGCCTT against Epo, the z-score is -0.625.

Take GGGCGGAGCAUUUUUCUUGTT against Ube2d2b: the z-score was 0.483.

Take CCUGGAAUCUGUCCCUCAUTT against Olfr262: the z-score was -0.161.

In the case of CGACUCCCACCUUUAGGAGTT against Nkx2-5, the z-score was 2.5 (active).

Turning to GCCCAAAUGAGACUACUUUTT against Ces1e, the z-score is -1.24.

On to GGCAAAAAGGCAGUAGCCATT against Ncl, for which the z-score was 0.644.

For the sequence CGAAUACUUGAUGUCCAUGTT against Harbi1, the z-score is -2.16 (active).

For GCCAAGACAUCAGAAGGAUTT against Nrxn1, the z-score is 0.202.

In the case of GGAGGUCCAGGAUUUUAUATT against Styk1, the z-score was 1.12.

Regarding GGCUUAUCAGUCCAUGAAGTT against Dhrs11, the z-score was -0.601.

For GUUUCUGGAGACGGUGGAGTT against Rpl10a, the z-score is 1.74.

Regarding GGGCACAAUUCAAAACUUATT against Pgm2, the z-score was 1.42.

As for GCUCCGUGUUGACUCAAAATT against Foxg1, the z-score is 2.46 (active).

In the case of CCGUGUUCCGAGGAUAUGUTT against Cyp2e1, the z-score was -0.212.

Regarding CCCAGUUAUCCUGAAAAGUTT against Ears2, the z-score was 0.526.

For the sequence GUACUAGUGGUGACUGCAUTT against Olfr462, the z-score was -0.0789.

In the case of GGAAGACACAUUUUUCCAUTT against Serpinb9e, the z-score is 0.733.

As to GCUUCUAGUCAACAUCCAGTT against Klf15, the z-score was 2.07 (active).

On to GGAUCUUAGUAAUAUUGGUTT against Ash2l, for which the z-score is -0.72.

For the sequence GGUUCCAAGUCAAAGAGUUTT against Foxl1, the z-score was -0.47.

With GGUUGUACCUACAACAGAUTT against Tiprl, the z-score was -0.773.

GGGUGAUGAUCUUCAGCAATT against Txnrd3: the z-score is -0.616.

Take CCUCUUAGAUCAGGAUUAUTT against Usp37: the z-score was 0.991.

For the sequence GGCCUUGAGAGGCUAAUACTT against Spata20, the z-score was -1.27.

Turning to GGGCAUGAAAGAAUUCUUATT against D130040H23Rik, the z-score was -2.83 (active).

Turning to CGAAAUGACAGUGUUAUUCTT against Mpl, the z-score was 0.185.

Consider GGCCAACUUCGAAGAAAAGTT against Mrpl52, for which the z-score is 0.192.

For CGAGCUUUCACUGCUACAGTT against Ppargc1b, the z-score was -1.35.

GGUGAAUAGAACAUCAUCUTT against Lrrc29: the z-score is -1.76.

In the case of GGAAAAGCUGGAGGAAGACTT against Tef, the z-score is 0.525.

In the case of GGGUGUUUGGUUGUGAUCUTT against Arhgap33, the z-score was -2.07 (active).

Consider GGUAUGUUUUAUCUUGACATT against Olfr851, for which the z-score is 0.269.

With GGACAUCCAUCAGUACAGGTT against Hras, the z-score was 0.812.

For the sequence GCAGUGAUCCGGAACAAAUTT against Tmc3, the z-score is -0.455.

For CCUGUGAAGUAUAACAUCGTT against Fam234b, the z-score is -0.722.

Regarding CGGACAAGAUAGUAUUCUUTT against Atp2b1, the z-score is -1.06.

As to GGAUUCAAGUUCUCACCGATT against Serpina6, the z-score is -0.462.

For GGUGUAAGAGCUUUGGCCUTT against Gm5420, the z-score is 2.35 (active).

As to GGGAAUUUCAGGCUAUAUUTT against Taf2, the z-score is 1.13.

Take GGACAAUGAGAUUCUUCUCTT against Mptx1: the z-score was -1.58.

For the sequence GUGUCAUUUCCCGGGACAUTT against Atp5g1, the z-score was 1.64.

As to GCUGGCCAAACUUGACAGUTT against Wwc1, the z-score was 2.05 (active).

On to CGAGUUUAAAGUGAGAAGATT against Pou1f1, for which the z-score is 0.488.

As for GGCAGAUACUUCUCUGGAGTT against Sdc4, the z-score is -0.498.

Turning to GCUCACAUUGAGUGGUUGGTT against Ncbp3, the z-score was 0.542.

Consider CCUCACUGGUACAAUCCCATT against Tsg101, for which the z-score is -0.906.

For GGGCAUGGGAUUUAAUUCUTT against Dnajc11, the z-score is 1.54.

In the case of GCGAAUCAGCACUUAUGGATT against Cd2ap, the z-score was 2.65 (active).

For the sequence GGGCAGAUCCUAAUAAGCATT against Irs3, the z-score was -1.21.

For the sequence GGAACUAGAAGAAAUGUUATT against Mrps9, the z-score was 0.768.

As for GGGUCAAUCAGAAGCUAGGTT against Creb3l4, the z-score is -0.573.

For the sequence GGAAAACUUGAGGCGGAUCTT against Enkd1, the z-score is 2.63 (active).

Consider GCAACUGAAUUCCAGUUUUTT against Ugt1a2, for which the z-score was -0.0905.

For GGUUAUGAAACUGAGAAAGTT against Mid2, the z-score is -0.0195.

Take GGUUAAAUAUGUAAACCACTT against Slco2b1: the z-score was 0.0949.

GGCAGUUUGACAACUUUAATT against Fibp: the z-score was -0.653.

Take GGCACUUGAAUUUCUAAGUTT against Cbx5: the z-score was 0.0672.

In the case of CCUACUUUGGACUCUUUCATT against Tnfsf12, the z-score was -2.25 (active).

Consider CCCUGUGACUCCAAAAUGATT against Dbh, for which the z-score was -1.01.

Consider CCCUAGGGUGAUGAAGCAUTT against Ckmt2, for which the z-score is -0.984.

As for CCAUGUUCCAGUUAAUGACTT against Ptch1, the z-score is -0.419.

In the case of GGAAGAGUGACCUUAAGUCTT against Arhgap30, the z-score is 2.29 (active).

GCGAGAGUGAAAACAUCCATT against Fam78b: the z-score is 0.331.

Take CCAAUCCUGAAUAAUGAGATT against Spag17: the z-score was 0.0419.

Turning to GGGUUUGACUGUACAGUACTT against Adamts4, the z-score was -1.29.

For GGAGUAAAAAUGAGUAUGATT against Abcg3, the z-score is 0.534.

In the case of GCUCACUAUGUAAAGAGAATT against Itpk1, the z-score is 0.807.

With GGGCCACAUGUGUUCACUATT against Shisa5, the z-score is -2.35 (active).

Regarding GCCAGCUACUCUCUUGAGATT against Olfr419, the z-score was -1.03.

As for GGUGAAGAUUGACAAGAAATT against Spout1, the z-score was 0.254.

As to CCCUAUGCAAUAUAUAGACTT against Tmsb15l, the z-score was 0.174.

In the case of GGACGAGCUGUAUUUGAAUTT against Gsk3a, the z-score was -0.663.

On to CCUGCACAACUGGAAACCUTT against Nectin2, for which the z-score is -2.16 (active).

As for GCUGUUCCUCUUUCUUUCUTT against Olfr522, the z-score is 0.315.

For the sequence GGAGAAGAUGAUUAAGACCTT against Anp32b, the z-score is 0.51.

In the case of GGGACUUUAAAAAAGACUCTT against Olfr1366, the z-score was 2.1 (active).

With GCGGCAGUAAAUUGUGAGGTT against Grin3b, the z-score is 1.4.

For GCACAGUAACCUAAAAUACTT against Tanc2, the z-score was -1.48.

Regarding GGAUACAAAGAGAGUUGUCTT against Eif3c, the z-score is 1.23.

As to GGUUUCAAGACAUUGAAAGTT against Arl14ep, the z-score is -0.424.

Turning to GGUCAAAGUCUAGGAGUUUTT against Spp1, the z-score is 2.56 (active).

For the sequence GGAAACUUCUUCCCGGUUGTT against Gsdmc, the z-score was 1.16.

For the sequence GCAGAGGCUCUCCUUAUAGTT against Ccser2, the z-score was 0.747.

Values taken from PubChem BioAssay AID1508600 (Functional Genomics Laboratory (NCATS/FGL), 2020).
